From ChEMBL document CHEMBL1961873, “Compounds: GSK PKIS; Assays: Nanosyn kinase panel” (2012)

Columns and labels:
[1] = biological target: T1, 3-phosphoinositide-dependent protein kinase 1 (Homo sapiens) (UniProt O15530); conditions: at 0.1 µM;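 further: values are mean inhibition of PDK1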
T1 sequence (whole entry): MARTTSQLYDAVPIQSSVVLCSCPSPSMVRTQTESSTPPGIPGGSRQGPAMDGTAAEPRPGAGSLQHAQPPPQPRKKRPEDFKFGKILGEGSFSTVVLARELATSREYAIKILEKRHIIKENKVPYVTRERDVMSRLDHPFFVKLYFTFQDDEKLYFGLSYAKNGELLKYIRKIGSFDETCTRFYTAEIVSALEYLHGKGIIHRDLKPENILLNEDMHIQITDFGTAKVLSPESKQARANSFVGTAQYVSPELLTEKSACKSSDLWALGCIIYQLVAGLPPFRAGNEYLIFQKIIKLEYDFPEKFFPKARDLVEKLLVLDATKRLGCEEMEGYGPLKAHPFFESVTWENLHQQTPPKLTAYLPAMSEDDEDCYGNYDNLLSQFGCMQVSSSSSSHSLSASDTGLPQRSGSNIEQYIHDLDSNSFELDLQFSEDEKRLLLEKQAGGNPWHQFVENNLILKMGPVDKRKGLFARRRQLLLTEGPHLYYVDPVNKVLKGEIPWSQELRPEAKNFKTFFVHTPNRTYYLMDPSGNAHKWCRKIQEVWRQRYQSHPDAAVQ

[2] = biological target: cAMP-dependent protein kinase catalytic subunit alpha (Homo sapiens) (UniProt P17612); conditions: at 0.1 µM
[3] = biological target: cAMP-dependent protein kinase catalytic subunit alpha (Homo sapiens) (UniProt P17612); conditions: at 1 µM
[4] = biological target: Protein kinase C alpha type (Homo sapiens) (UniProt P17252); conditions: at 0.1 µM
[5] = biological target: Protein kinase C alpha type (Homo sapiens) (UniProt P17252); conditions: at 1 µM
[6] = biological target: Protein kinase C beta type (Homo sapiens) (UniProt P05771); conditions: at 0.1 µM
Protein kinase C beta type (Homo sapiens), sequence (P05771 2-671 limits assumed): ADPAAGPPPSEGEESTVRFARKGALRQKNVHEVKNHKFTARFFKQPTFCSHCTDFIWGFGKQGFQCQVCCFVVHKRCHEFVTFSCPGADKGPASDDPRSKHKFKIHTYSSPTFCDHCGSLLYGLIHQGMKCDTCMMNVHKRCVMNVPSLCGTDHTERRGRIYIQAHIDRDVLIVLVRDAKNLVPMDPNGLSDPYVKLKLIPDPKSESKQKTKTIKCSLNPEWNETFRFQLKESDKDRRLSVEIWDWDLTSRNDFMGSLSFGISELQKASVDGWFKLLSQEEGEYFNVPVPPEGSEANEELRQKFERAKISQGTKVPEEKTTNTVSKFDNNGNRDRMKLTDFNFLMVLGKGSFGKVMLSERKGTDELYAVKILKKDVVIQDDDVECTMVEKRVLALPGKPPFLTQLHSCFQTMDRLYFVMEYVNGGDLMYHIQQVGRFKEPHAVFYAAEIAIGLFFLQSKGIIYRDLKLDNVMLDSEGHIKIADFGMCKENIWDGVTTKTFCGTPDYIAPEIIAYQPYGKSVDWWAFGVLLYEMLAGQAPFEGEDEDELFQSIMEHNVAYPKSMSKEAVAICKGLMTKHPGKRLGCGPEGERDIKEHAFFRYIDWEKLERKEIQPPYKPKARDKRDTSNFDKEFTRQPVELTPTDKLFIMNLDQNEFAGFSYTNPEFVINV

[7] = biological target: Protein kinase C beta type (Homo sapiens) (UniProt P05771); conditions: at 1 µM
[8] = biological target: Protein kinase C eta type (Homo sapiens) (UniProt P24723); conditions: at 0.1 µM
Protein kinase C eta type (Homo sapiens), sequence (P24723 whole entry): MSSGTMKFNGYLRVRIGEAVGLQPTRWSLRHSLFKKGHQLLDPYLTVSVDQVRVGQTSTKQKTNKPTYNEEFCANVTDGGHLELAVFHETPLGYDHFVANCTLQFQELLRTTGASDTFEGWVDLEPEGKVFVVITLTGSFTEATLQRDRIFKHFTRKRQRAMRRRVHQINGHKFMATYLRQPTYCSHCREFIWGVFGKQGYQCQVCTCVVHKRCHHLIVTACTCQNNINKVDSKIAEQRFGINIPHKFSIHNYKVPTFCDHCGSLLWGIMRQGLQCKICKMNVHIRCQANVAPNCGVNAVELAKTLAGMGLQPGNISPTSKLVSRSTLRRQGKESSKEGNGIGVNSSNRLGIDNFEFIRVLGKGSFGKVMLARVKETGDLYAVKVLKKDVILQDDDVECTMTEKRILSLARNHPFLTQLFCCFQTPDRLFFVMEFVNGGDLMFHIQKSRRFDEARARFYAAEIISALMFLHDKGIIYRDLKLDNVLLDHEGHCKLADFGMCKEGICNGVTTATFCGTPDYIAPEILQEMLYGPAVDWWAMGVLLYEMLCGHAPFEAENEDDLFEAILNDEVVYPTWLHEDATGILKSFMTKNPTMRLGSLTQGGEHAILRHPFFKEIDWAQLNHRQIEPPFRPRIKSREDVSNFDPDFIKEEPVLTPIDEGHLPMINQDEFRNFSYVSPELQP

[9] = biological target: Protein kinase C eta type (Homo sapiens) (UniProt P24723); conditions: at 1 µM
[10] = biological target: Protein kinase C gamma type (Homo sapiens) (UniProt P05129); conditions: at 0.1 µM
[11] = biological target: Protein kinase C gamma type (Homo sapiens) (UniProt P05129); conditions: at 1 µM
[12] = biological target: T2, Protein kinase C iota type (Homo sapiens) (UniProt P41743); conditions: at 0.1 µM
T2 sequence (whole entry): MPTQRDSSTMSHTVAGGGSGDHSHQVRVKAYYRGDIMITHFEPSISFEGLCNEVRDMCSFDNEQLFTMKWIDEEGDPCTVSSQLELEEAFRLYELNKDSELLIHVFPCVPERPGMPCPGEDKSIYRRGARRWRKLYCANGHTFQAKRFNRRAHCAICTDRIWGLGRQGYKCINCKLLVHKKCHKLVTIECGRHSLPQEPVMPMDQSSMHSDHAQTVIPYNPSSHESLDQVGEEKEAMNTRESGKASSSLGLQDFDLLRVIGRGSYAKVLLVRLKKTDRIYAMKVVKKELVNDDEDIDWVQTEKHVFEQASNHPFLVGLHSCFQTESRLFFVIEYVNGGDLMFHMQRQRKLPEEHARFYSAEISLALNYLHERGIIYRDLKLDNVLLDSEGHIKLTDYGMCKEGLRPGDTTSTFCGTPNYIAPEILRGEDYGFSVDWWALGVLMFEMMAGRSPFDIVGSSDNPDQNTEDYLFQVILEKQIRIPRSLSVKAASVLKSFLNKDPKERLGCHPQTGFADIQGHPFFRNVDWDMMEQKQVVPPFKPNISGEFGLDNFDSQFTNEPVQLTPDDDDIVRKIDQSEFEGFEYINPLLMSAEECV

[13] = biological target: T2, Protein kinase C iota type (Homo sapiens); conditions: at 1 µM
[14] = biological target: Protein kinase C theta type (Homo sapiens) (UniProt Q04759); conditions: at 0.1 µM
Protein kinase C theta type (Homo sapiens), sequence (Q04759 whole entry, looked up): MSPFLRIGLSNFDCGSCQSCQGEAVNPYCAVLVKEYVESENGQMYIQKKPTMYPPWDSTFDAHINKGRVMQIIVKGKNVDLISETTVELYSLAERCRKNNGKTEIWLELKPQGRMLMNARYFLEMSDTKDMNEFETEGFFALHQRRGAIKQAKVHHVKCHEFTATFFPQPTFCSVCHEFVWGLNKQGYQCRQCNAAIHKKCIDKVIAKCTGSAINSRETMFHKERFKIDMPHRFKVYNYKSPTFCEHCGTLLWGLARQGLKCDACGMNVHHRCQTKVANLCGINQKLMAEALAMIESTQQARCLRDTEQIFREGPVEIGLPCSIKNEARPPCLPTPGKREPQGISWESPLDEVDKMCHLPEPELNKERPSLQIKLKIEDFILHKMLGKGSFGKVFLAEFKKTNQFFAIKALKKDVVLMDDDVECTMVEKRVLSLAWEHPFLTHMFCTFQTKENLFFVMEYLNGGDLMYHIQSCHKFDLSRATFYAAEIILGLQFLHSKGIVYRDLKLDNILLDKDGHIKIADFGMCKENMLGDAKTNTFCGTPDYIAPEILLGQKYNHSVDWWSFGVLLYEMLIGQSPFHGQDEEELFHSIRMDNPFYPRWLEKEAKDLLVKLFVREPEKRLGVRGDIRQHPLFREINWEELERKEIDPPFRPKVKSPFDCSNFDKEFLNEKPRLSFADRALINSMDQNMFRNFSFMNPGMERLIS

[15] = biological target: Protein kinase C theta type (Homo sapiens) (UniProt Q04759); conditions: at 1 µM
[16] = biological target: Protein kinase C beta type (Homo sapiens) (UniProt P05771); conditions: at 0.1 µM; remark: listed apart in the source
[17] = biological target: Protein kinase C beta type (Homo sapiens) (UniProt P05771); conditions: at 1 µM; remark: listed apart in the source
[18] = biological target: T3, Serine/threonine-protein kinase D1 (Homo sapiens) (UniProt Q15139); conditions: at 0.1 µM
T3 sequence (whole entry): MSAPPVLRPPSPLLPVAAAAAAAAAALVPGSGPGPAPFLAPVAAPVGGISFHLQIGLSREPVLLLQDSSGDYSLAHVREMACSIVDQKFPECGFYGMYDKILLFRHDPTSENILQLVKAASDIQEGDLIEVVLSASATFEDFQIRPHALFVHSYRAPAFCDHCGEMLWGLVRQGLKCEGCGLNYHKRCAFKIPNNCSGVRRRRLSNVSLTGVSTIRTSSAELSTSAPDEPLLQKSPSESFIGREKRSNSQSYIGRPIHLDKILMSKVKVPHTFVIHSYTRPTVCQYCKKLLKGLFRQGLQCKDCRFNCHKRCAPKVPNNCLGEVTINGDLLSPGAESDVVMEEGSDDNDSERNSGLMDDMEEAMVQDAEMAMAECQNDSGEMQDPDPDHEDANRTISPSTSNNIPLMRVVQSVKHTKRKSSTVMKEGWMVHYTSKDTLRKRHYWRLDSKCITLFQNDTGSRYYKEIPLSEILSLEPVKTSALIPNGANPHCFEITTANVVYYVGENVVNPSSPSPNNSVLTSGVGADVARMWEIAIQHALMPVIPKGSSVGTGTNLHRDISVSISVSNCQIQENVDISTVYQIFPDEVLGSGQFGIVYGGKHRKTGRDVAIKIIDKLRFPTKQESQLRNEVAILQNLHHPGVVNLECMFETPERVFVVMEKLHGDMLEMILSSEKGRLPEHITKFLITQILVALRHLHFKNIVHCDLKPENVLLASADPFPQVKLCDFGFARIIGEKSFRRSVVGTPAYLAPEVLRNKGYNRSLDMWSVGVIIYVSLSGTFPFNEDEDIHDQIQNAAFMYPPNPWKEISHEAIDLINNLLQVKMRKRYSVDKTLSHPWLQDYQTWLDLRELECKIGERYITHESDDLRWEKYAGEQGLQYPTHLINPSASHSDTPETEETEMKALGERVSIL

[19] = biological target: T3, Serine/threonine-protein kinase D1 (Homo sapiens); conditions: at 1 µM
[20] = biological target: T4, Serine/threonine-protein kinase D2 (Homo sapiens) (UniProt Q9BZL6); conditions: at 0.1 µM;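 further: reported percent inhibition values are means, part of the GSK PKIS kinase panel screen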
T4 sequence (whole entry): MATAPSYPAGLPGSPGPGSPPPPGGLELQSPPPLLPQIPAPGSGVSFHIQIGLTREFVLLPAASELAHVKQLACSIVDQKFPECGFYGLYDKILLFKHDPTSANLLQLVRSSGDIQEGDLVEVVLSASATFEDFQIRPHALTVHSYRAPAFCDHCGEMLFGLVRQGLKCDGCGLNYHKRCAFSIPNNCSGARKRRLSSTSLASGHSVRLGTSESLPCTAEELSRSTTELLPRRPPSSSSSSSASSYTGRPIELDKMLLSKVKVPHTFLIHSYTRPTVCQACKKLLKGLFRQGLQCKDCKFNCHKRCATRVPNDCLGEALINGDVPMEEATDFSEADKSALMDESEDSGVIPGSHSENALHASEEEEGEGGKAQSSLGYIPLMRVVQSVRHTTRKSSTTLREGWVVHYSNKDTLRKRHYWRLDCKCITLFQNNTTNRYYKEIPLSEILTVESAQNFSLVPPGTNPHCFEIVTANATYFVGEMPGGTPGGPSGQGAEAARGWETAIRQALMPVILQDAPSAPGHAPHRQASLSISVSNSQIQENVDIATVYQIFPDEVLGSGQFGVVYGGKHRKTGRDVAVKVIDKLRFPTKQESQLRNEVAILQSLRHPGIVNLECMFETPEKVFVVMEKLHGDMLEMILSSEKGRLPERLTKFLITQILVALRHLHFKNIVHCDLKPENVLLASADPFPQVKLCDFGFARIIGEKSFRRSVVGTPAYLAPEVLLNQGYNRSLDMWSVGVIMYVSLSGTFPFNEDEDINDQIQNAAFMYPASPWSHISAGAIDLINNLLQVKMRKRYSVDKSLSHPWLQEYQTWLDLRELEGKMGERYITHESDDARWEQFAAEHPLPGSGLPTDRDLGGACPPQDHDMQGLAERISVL

## NC(=O)c1cc(-c2ccc(F)cc2)cc(-c2ccncc2)c1N
[1]
  inhibition: 1.54%
[2]
  inhibition: 1.46%
[3]
  inhibition: 3.06%
[4]
  inhibition: 0.16%
[5]
  inhibition: 1.21%
[6]
  inhibition: -1.29%
[7]
  inhibition: 3.15%
[8]
  inhibition: 3.71%
[9]
  inhibition: 8.19%
[10]
  inhibition: 0.15%
[11]
  inhibition: 5.15%
[12]
  inhibition: 0.73%
[13]
  inhibition: 0.87%
[14]
  inhibition: 1.84%
[15]
  inhibition: 3.65%
[16]
  inhibition: 1.46%
[17]
  inhibition: 1.35%
[18]
  inhibition: 4.65%
[19]
  inhibition: 3.31%
[20]
  inhibition: 3.51%

## CN(C)CCOc1ccc(-c2cc(-c3ccc4c(c3)CCC4=NO)c(-c3ccncc3)o2)cc1
[1]
  inhibition: 0.51%
[2]
  inhibition: 2.75%
[3]
  inhibition: 21%
[4]
  inhibition: -0.04%
[5]
  inhibition: 1.32%
[6]
  inhibition: -1.02%
[7]
  inhibition: 4.4%
[8]
  inhibition: 0.38%
[9]
  inhibition: -1.11%
[10]
  inhibition: 0.61%
[11]
  inhibition: 0.02%
[12]
  inhibition: -1.87%
[13]
  inhibition: -1.84%
[14]
  inhibition: -1.06%
[15]
  inhibition: -0.42%
[16]
  inhibition: -0.72%
[17]
  inhibition: 2.28%
[18]
  inhibition: -0.39%
[19]
  inhibition: 0.79%
[20]
  inhibition: 0.89%

## Fc1ccc(-c2c(-c3ccncc3)nc3n2CCS3)cc1
[1]
  inhibition: 2.05%
[2]
  inhibition: -0.65%
[3]
  inhibition: 13.2%
[4]
  inhibition: -2.65%
[5]
  inhibition: -2.48%
[6]
  inhibition: 2.56%
[7]
  inhibition: 15.9%
[8]
  inhibition: -2.42%
[9]
  inhibition: 7.59%
[10]
  inhibition: 1%
[11]
  inhibition: 4.08%
[12]
  inhibition: 1.39%
[13]
  inhibition: 1.01%
[14]
  inhibition: 1.55%
[15]
  inhibition: 4.99%
[16]
  inhibition: 1.11%
[17]
  inhibition: 3.63%
[18]
  inhibition: -0.81%
[19]
  inhibition: 2.14%
[20]
  inhibition: -0.29%

## CCc1nccc2c1nc(-c1nonc1N)n2CC
[1]
  inhibition: 0.73%
[2]
  inhibition: 1.21%
[3]
  inhibition: 4.19%
[4]
  inhibition: 1.25%
[5]
  inhibition: 2.71%
[6]
  inhibition: 2.42%
[7]
  inhibition: 20%
[8]
  inhibition: 4.76%
[9]
  inhibition: 21.1%
[10]
  inhibition: -1.83%
[11]
  inhibition: -2.73%
[12]
  inhibition: -0.45%
[13]
  inhibition: 1.45%
[14]
  inhibition: -0.41%
[15]
  inhibition: 0.94%
[16]
  inhibition: 0.5%
[17]
  inhibition: 1.81%
[18]
  inhibition: 1.12%
[19]
  inhibition: 2.3%
[20]
  inhibition: 1.51%

## O=C(Nc1n[nH]c2cc(-c3ccccc3)ccc12)C1CC1
[1]
  inhibition: 1.51%
[2]
  inhibition: 1.89%
[3]
  inhibition: 2.35%
[4]
  inhibition: 0.99%
[5]
  inhibition: 1.87%
[6]
  inhibition: -0.78%
[7]
  inhibition: 4.47%
[8]
  inhibition: 2.72%
[9]
  inhibition: 2.77%
[10]
  inhibition: 1.69%
[11]
  inhibition: 1.52%
[12]
  inhibition: 2.86%
[13]
  inhibition: 3.51%
[14]
  inhibition: 2.7%
[15]
  inhibition: 1.97%
[16]
  inhibition: 1.8%
[17]
  inhibition: 3.32%
[18]
  inhibition: 4.43%
[19]
  inhibition: 5.64%
[20]
  inhibition: 4.79%

## COc1ccc2cc(-c3c(-c4ccncc4)nc(-c4ccc(S(C)(=O)=O)cc4C)n3C)ccc2c1
[1]
  inhibition: 0.71%
[2]
  inhibition: 8.44%
[3]
  inhibition: 29.8%
[4]
  inhibition: 1.11%
[5]
  inhibition: 6.73%
[6]
  inhibition: 2.3%
[7]
  inhibition: 14.5%
[8]
  inhibition: 7.27%
[9]
  inhibition: 7.65%
[10]
  inhibition: 2.09%
[11]
  inhibition: 7.85%
[12]
  inhibition: 3.93%
[13]
  inhibition: 3.45%
[14]
  inhibition: 2.19%
[15]
  inhibition: 5.03%
[16]
  inhibition: 3.45%
[17]
  inhibition: 9.63%
[18]
  inhibition: 4.08%
[19]
  inhibition: 4.53%
[20]
  inhibition: 4.88%

## COc1cc(C)c(N(C)C(=O)CN(C)C)cc1Nc1nc(Nc2cccc(F)c2C(N)=O)c2cc[nH]c2n1
[1]
  inhibition: 3.26%
[2]
  inhibition: -0.93%
[3]
  inhibition: -3.21%
[4]
  inhibition: -3%
[5]
  inhibition: -2.59%
[6]
  inhibition: 1.6%
[7]
  inhibition: -0.89%
[8]
  inhibition: 4.46%
[9]
  inhibition: 1.91%
[10]
  inhibition: 2.63%
[11]
  inhibition: 0.07%
[12]
  inhibition: 0.9%
[13]
  inhibition: 1.43%
[14]
  inhibition: -0.27%
[15]
  inhibition: -0.14%
[16]
  inhibition: 0.9%
[17]
  inhibition: 0.92%
[18]
  inhibition: -1.96%
[19]
  inhibition: -0.45%
[20]
  inhibition: -2.04%
